# Test results: PubChem BioAssay (NCI)
# This is part of a sample that, as a whole, favours compounds with a hit. Of some 79,000 tested, about 15% had one in any assay. A number with no mark means an inactive call. Calls of active or inactive are those of the source. Cut-off read from the data, not from the text of the source: active = growth inhibition above about 70%; inactive = the rest.
# Columns and labels:
# [1] = NCI Yeast Anticancer Drug Screen. Data for the rad50 strain (AID 155);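 note: 0% = growth of vehicle-only cultures of the same strain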; settings: S. cerevisiae rad50 strain growth inhibition; at 50.0 µM; active compounds read high
# Summary of the method: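 Relative growth inhibition (compound vs vehicle) was measured in yeast with a defined repair-gene alteration.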
# [2] = NCI Yeast Anticancer Drug Screen. Data for the mec2-1 strain (AID 157); settings: S. cerevisiae mec2-1 strain, at 50.0 µM, active compounds read high
# Summary of the method: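 Mutant yeast (mec2-1) grown with compound; growth inhibition relative to vehicle control reported.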
# [3] = NCI Yeast Anticancer Drug Screen. Data for the sgs1 mgt1 strain (AID 161);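 note: 0% = growth of cultures given vehicle only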; settings: S. cerevisiae sgs1 mgt1 strain, at 50.0 µM, active compounds read high
# Summary of the method: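 Yeast cells carrying a defined DNA-repair defect were exposed to test compounds. Growth inhibition was measured relative to vehicle-treated controls.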
# [4] = NCI Yeast Anticancer Drug Screen. Data for the cln2 rad14 strain (AID 165);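 note: 0% = growth equal to vehicle treated cultures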; settings: S. cerevisiae cln2 rad14 strain, at 50.0 µM, active compounds read high
# Summary of the method: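 Readout is yeast growth inhibition versus vehicle-treated controls, using a strain with cln2 and rad14 alterations exposed to compound.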
# [5] = NCI Yeast Anticancer Drug Screen. Data for the bub3 strain (AID 167); settings: S. cerevisiae bub3 mutant strain, at 50.0 µM, active compounds read high
# Summary of the method: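 Screening used yeast with an engineered genetic alteration affecting cell cycle control. Compound-exposed cultures were compared with vehicle cultures, and reduced growth was taken as inhibition.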
# [6] = NCI Yeast Anticancer Drug Screen. Data for the mlh1 rad18 strain (AID 175); settings: S. cerevisiae mlh1 rad18 strain growth inhibition; at 50.0 µM; active compounds read high
# Summary of the method: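 Genetically defined yeast (DNA repair-deficient) exposed to compounds; growth inhibition determined relative to vehicle.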
Structure (SMILES),growth inhibition [1],growth inhibition [2],growth inhibition [3],growth inhibition [4],growth inhibition [5],growth inhibition [6]
C=CCOC(=O)C1(O)c2ccccc2NC(=S)N1CC=C (configuration not stated),1.35%,7.4%,5.2%,6.9%,10.3%,-0.8%
CCCCOP(=O)(OCCCC)/C(C#N)=C/c1ccc(C)o1,-21.2%,-40.8%,-4.85%,-35.4%,-4.7%,10.1%
COc1ccc(C(C)=O)c(O)c1,-10.4%,-15.2%,-10.2%,-3.7%,3.2%,5.2%
CCOC(=O)C(C)(C)O,18.8%,14%,1.05%,-35.9%,9.05%,19.2%
O=[N+]([O-])c1cc(NC(=S)SCc2ccc3c(c2)OCO3)ccc1Cl,82.7% (active),72.2% (active),76.7% (active),42.8%,56.4%,78% (active)
CC(=O)OC(C)=O,-20.2%,9.9%,8%,-33%,7.55%,-16.4%
CN1C(=O)N(C)C2(CCN(CC(CC3OCCO3)c3ccc(F)cc3)CC2)C1=O (configuration not stated),-15.8%,7.85%,0.4%,2.5%,-6.8%,-1.55%
OCc1ccccc1CC(O)c1ccccc1 (configuration not stated),-23.7%,-17.3%,-20.2%,-4.65%,0.05%,-59.4%
CCCCOC(C)OCCCC,9.3%,-6.35%,-3.4%,5.2%,5.65%,-17%
CCOc1ccc(OCC)c(C(=O)CCC(=O)Nc2ccc(Br)cc2)c1,-8.9%,-2.9%,-8.3%,-12.8%,1.45%,-6.75%
CCOC(=O)C1CC=CCC1C(=O)OCC (configuration not stated),-5.25%,-7.5%,0.5%,2.55%,1.3%,-19.5%
COc1cc(/C=C/C(=O)OCCc2ccccc2)ccc1O,74.8% (active),82% (active),90.2% (active),89% (active),90.1% (active),61%
O=C(O)c1c(O)ccc(O)c1C(=O)O,-38.5%,-30.8%,-29.7%,-21.1%,-8.8%,-11.2%
CC/C(C)=N/C(=O)NN,-20.1%,8.75%,-16.2%,19.3%,35.5%,20.3%
CC1=C[C@H](C[C@]2(C)c3c(c4c(C)cccc4oc3=O)O[C@@H]2C)OC1=O,1%,24.4%,11.3%,17.2%,-3.2%,33.2%
CCc1cc2c(Nc3ccccc3)c3c(nc2s1)CCCC3,-15.3%,-25.8%,-8.75%,11.5%,16.4%,-33.5%
Fc1c(F)c(F)c(Nc2c(F)c(F)c3c(F)c(F)c(F)c(F)c3c2F)c(F)c1F,1.15%,49.7%,-16.3%,-62.9%,2.9%,0.95%
O=C1CCC(N2C(=O)C3C4CCC(O4)C3C2=O)C(=O)O1 (configuration not stated),12.9%,3%,13.9%,13.8%,13.8%,7.85%
Nc1cc(=O)[nH]c2ncnn12,18.2%,-12%,2.4%,6.2%,4%,20.1%
Cc1cc(=O)cc(-c2ccccc2)[nH]1,-32.5%,-11.3%,-12.5%,-37.3%,-2.5%,6.55%
c1ccc(CN2C3C4N(Cc5ccccc5)C2C2N(Cc5ccccc5)C(C(N2Cc2ccccc2)N4Cc2ccccc2)N3Cc2ccccc2)cc1,10.1%,2.35%,21.9%,3.2%,11.8%,-3.6%

Structure (SMILES),growth inhibition [1],growth inhibition [2],growth inhibition [3],growth inhibition [4],growth inhibition [5],growth inhibition [6]
CC(C)(C)CC(C)(C)c1cc2c(O)c(c1)Cc1cc(C(C)(C)CC(C)(C)C)cc(c1O)Cc1cc(C(C)(C)CC(C)(C)C)cc(c1O)Cc1cc(C(C)(C)CC(C)(C)C)cc(c1O)Cc1cc(C(C)(C)CC(C)(C)C)cc(c1O)Cc1cc(C(C)(C)CC(C)(C)C)cc(c1O)C2,7.4%,3.05%,18.4%,18.9%,4.95%,9.55%
CCOC(=O)c1nc2ccccc2nc1Nc1ccc(OC)c(OC)c1,-30.2%,-31.5%,-15.9%,-15.6%,-16.6%,-19.3%
Cc1ccc(S(=O)(=O)NC(=O)N(Cc2ccccc2)C(C)(C)C)cc1,3.4%,20.4%,16.1%,-0.15%,14.2%,16.9%
CSc1c2c(c(C)c3c1[nH]c1ccccc13)C=NCC2,10.8%,13.8%,8.6%,-83.2%,14%,17.7%
CC(C)CCOC(=O)C1C(=O)CC(c2ccccc2)C1c1ccccc1 (configuration not stated),11.1%,3.5%,-6.35%,-0.15%,6%,6.25%
O=C(O)Cc1ccc(Br)cc1,29.4%,-8.95%,11.9%,10.8%,1.1%,5.7%
CCN(CC)CN1C(=O)C(=O)c2ccccc21,6.8%,-25.4%,2.6%,24.4%,12.8%,10.3%
CC(=O)c1c(C)cc(C(C)(C)C)cc1C,18.4%,-1.1%,12.8%,-0.55%,9.3%,13.8%
Cc1[nH]c2ccc(-c3ccccc3)cc2c1CC(=O)OC(C)C,97% (active),98.5% (active),98.2% (active),97.8% (active),98.2% (active),98% (active)
CCCNS(=O)(=O)c1nc2ccccc2s1,-26%,-15.2%,-5.6%,-22.1%,2.65%,-20.8%
Oc1ccc(C(c2ccc(O)cc2)c2ccc(O)cc2)cc1,2.1%,3.9%,29.9%,19.1%,22.1%,-18.2%
O=c1c2ccccc2[nH]c2c(O)ccc(O)c12,18.3%,-1.65%,6.55%,7.65%,-1.55%,12.7%
COC1OC(CCl)C(Cl)C(OC)C1OC (configuration not stated),-9.1%,-1.1%,5.6%,-1.5%,-2.5%,14.4%
C=C(C)C1CCC2(C=O)CCC3(C)C(CCC4C5(C)CCC(O)C(C)(C)C5CCC43C)C12 (configuration not stated),25.9%,37%,25.1%,15.8%,26%,20.8%
CCOC(=O)C(F)(F)C(F)(F)C(F)(F)F,5.45%,-16.4%,9.1%,10.9%,-5.55%,11.8%
CC(=O)N1CCOCC1,23.1%,1.55%,11.1%,-28.6%,-1.8%,21.1%
Cc1cccc(C)c1NC(=O)C(=O)CC(=O)c1cccc([N+](=O)[O-])c1,45.4%,11.9%,2.2%,24.4%,19.2%,40.9%
O=C(C[N+]1(c2ccccc2)CCOCC1)c1ccccc1,28.4%,5.6%,-13.8%,4.7%,-4.25%,21.1%
COc1cc(C2c3cc4c(cc3OC(C)(OC)C2C(C)=O)OCO4)cc(OC)c1O (configuration not stated),4.05%,-6.25%,-24.6%,-2.9%,-1.2%,-0.35%
Nc1[nH]n(-c2ccccc2)c(=O)c1/C=N/C(=S)NC1CCCCC1,-79%,-43.7%,-61%,-63.2%,-47.8%,-67.9%
CC(=O)N(CN1C(=O)CCC1C(=O)O)c1ccccc1 (configuration not stated),20.1%,-0.55%,-8.5%,1.55%,0.7%,-31.3%
